# Laboratory results reported in PMC5540273 (PLoS ONE, 2017).
# What was measured:
# Conditions in all cases: concentration: 1 μM, replicates: in singlicate; n = 1
# EPHA7 = system: EPHA7
# EPHA8 = system: EPHA8
# EPHB1 = system: EPHB1
# EPHB2 = system: EPHB2
# EPHB3 = system: EPHB3
# EPHB4 = system: EPHB4
# EPHB6 = system: EPHB6
# ERBB2 = system: ERBB2
# ERBB3 = system: ERBB3
# ERBB4 = system: ERBB4
# ERK1 = system: T1, ERK1
# T1 construct: gene MAPK3
# ERK2 = system: T2, ERK2
# T2 construct: gene MAPK1
# ERK3 = system: T3, ERK3
# T3 construct: gene MAPK6
# ERK4 = system: T4, ERK4
# T4 construct: gene MAPK4
# ERK5 = system: T5, ERK5
# T5 construct: gene MAPK7
# ERK8 = system: T6, ERK8
# T6 construct: gene MAPK15
# ERN1 = system: ERN1
# FAK = system: T7, FAK
# T7 construct: gene PTK2
# FER = system: FER
# FES = system: FES
# 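Note: KINOMEscan kinase panel screen.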
Compound,%Inh (EPHA7),%Inh (EPHA8),%Inh (EPHB1),%Inh (EPHB2),%Inh (EPHB3),%Inh (EPHB4),%Inh (EPHB6),%Inh (ERBB2),%Inh (ERBB3),%Inh (ERBB4),%Inh (ERK1),%Inh (ERK2),%Inh (ERK3),%Inh (ERK4),%Inh (ERK5),%Inh (ERK8),%Inh (ERN1),%Inh (FAK),%Inh (FER),%Inh (FES)
CC(=O)N1CCN(c2ccc(Nc3nccc(-c4sc(C(C)C)nc4-c4cccc(NS(=O)(=O)c5cccc(Cl)c5)c4)n3)cn2)CC1 [GSK1660437],0%,29%,21%,0%,0%,0%,97.7%,82%,92%,40%,0%,98.8%,0%,0%,0%,66%,44%,3%,35%,0%
O=C(Nc1n[nH]c2nc(-c3ccc(O)cc3)ccc12)C1CC1 [SB-710363],0%,0%,0%,16%,0%,0%,38%,0%,94.6%,6%,0%,0%,0%,0%,63%,90.2%,0%,0%,0%,0%
COc1cc(Nc2nccc(N3CCC(NC(=O)c4cc5ccccc5s4)C3)n2)cc(OC)c1OC (stereo not shown) [GSK1379760],4%,17%,6%,26%,5%,15%,61%,6%,12%,0%,12%,9%,0%,0%,0%,0%,6%,0%,34%,0%
FC(F)(F)c1ccc(/C=C/c2cncnc2Nc2ccc3[nH]c(Cc4ccccc4)nc3c2)cc1 [GW709199],0%,1%,9%,7%,5%,37%,0%,69%,69%,72%,0%,0%,0%,9%,12%,21%,0%,21%,0%,38%
Cc1occc1-c1ncc(OC[C@@H](N)Cc2c[nH]c3ccccc23)cc1-c1ccc2[nH]nc(C)c2c1.O=C(O)C(F)(F)F [GSK682037],6%,39%,10%,0%,17%,14%,0%,81%,0%,47%,94.1%,82%,5%,15%,0%,0%,6%,40%,76%,47%
CN(C)Cc1ccc(-c2ccc3c(Nc4ccc(Oc5ccccn5)cc4)ccnc3c2)o1 [GW567148],0%,13%,0%,0%,30%,0%,97.4%,45%,98.9%,0%,0%,0%,0%,0%,0%,23%,0%,0%,20%,5%
COc1ccc(CNC(=O)NC2CCN(c3ccnc(Nc4ccc(F)cc4)n3)CC2)cc1 [GSK1379788],0%,0%,1%,0%,0%,7%,38%,34%,10%,25%,0%,0%,0%,0%,0%,0%,0%,0%,17%,0%
Oc1cc(Nc2ccnc3cc(I)ccc23)ccc1F [GW552771],0%,49%,39%,14%,4%,45%,24%,22%,0%,36%,0%,0%,0%,0%,0%,11%,0%,0%,11%,0%
O=C(Nc1ccccc1F)NC1CCN(c2ccnc(Nc3ccc(F)cc3)n2)CC1 [GSK1379800],0%,0%,17%,0%,11%,8%,18%,33%,3%,32%,3%,0%,20%,0%,0%,0%,0%,0%,15%,0%
Cl.Cl.NCC(NCc1ccc(-c2ccnc3[nH]ccc23)s1)c1ccccc1 (stereo not shown) [GSK1321565],0%,0%,13%,0%,5%,7%,27%,0%,19%,11%,0%,0%,2%,0%,2%,18%,17%,19%,46%,0%
Nc1ncc(-c2cccnc2)c2scc(-c3ccc4c(c3)CCN4C(=O)Cc3ccccc3)c12 [GSK683281],19%,26%,21%,9%,12%,2%,98.1%,1%,0%,2%,0%,11%,4%,21%,0%,0%,35%,0%,33%,0%
C[C@@H]1CC[C@@H](C(=O)Nc2ccccc2)CN1c1cc(-c2ccc3c(N)n[nH]c3c2)nc(N)n1 [GSK2286062],0%,4%,5%,0%,0%,10%,14%,44%,0%,0%,10%,0%,0%,28%,0%,0%,0%,0%,13%,12%
Cl.Cl.NCC(NC(=O)c1cc(-c2ccccc2)c(-c2ccnc3[nH]ccc23)s1)c1ccccc1 (stereo not shown) [GSK1321561],11%,50%,16%,0%,7%,19%,2%,58%,0%,49%,6%,16%,0%,8%,0%,0%,0%,0%,36%,0%
Clc1ccc(-c2nn3ncccc3c2-c2ccnc(Nc3ccc4c(c3)OCCO4)n2)cc1 [GW829116],35%,3%,18%,13%,7%,0%,65%,32%,8%,84%,0%,12%,3%,0%,0%,1%,0%,0%,0%,0%
Fc1ccc(-c2ncn(C3CCNCC3)c2-c2ccnc(Oc3ccc(-c4ccccc4)cc3)n2)cc1 [SB-245391],3%,8%,10%,6%,16%,17%,15%,62%,33%,6%,47%,2%,0%,15%,9%,31%,45%,12%,0%,27%
CCCCc1nn2ncccc2c1-c1ccnc(Nc2ccc(N3CCN(C)CC3)cc2)n1 [GW684941],0%,73%,65%,26%,18%,62%,97.7%,69%,72%,66%,0%,0%,46%,0%,0%,63%,0%,0%,47%,14%
NCCCC(NC(=O)c1cc(Br)c(-c2ccnc3[nH]ccc23)s1)c1ccccc1.O=C(O)C(F)(F)F.O=C(O)C(F)(F)F (stereo not shown) [GSK1287544],8%,7%,30%,0%,0%,15%,0%,0%,0%,15%,12%,22%,0%,0%,0%,43%,22%,0%,0%,1%
